Laboratory results: PubChem BioAssay
Active and inactive are the calls of the source.

experiment: growth modulation of vineyard yeast isolate – strain RM11-1a, OD600, basal, 24 h, primary screen (AID 1177);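 further: cultures grown under basal conditions with no added stressor; test concentration not given here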; conditions: S. cerevisiae RM11-1a growth, OD600, 24 h; higher = more signal, called active from +8 up or from −8 down

z-score, inactive:
COCCOC(=O)N1C(=O)[C@@]2(c3cc(C#Cc4ccc(OC)cc4)ccc31)[C@H](C(=O)N1CCCCCCC1)[C@H]1C(=O)O[C@H](c3ccccc3)[C@H](c3ccccc3)N1[C@@H]2c1ccc(O)cc1 0.868
CN(C)C(=O)[C@]1(CCC(=O)OC(C)(C)C)N=C(c2ccc(OCCCO)cc2)O[C@@H]1c1ccccc1 0.0653
COC(=O)c1c(CC[C@@H](CO)NC(=O)N[C@H](Cn2cc(-c3ccccc3C)nn2)C(C)C)oc(C(C)=O)c1C(=O)OC -0.489
Cc1ccc(S[C@]2(C(=O)O)CC(=O)N(Cc3ccccc3Cl)[C@@H]2c2ccc(CO)cc2)cc1 0.573
COCCOC(=O)N1C(=O)[C@@]2(c3ccccc31)[C@H](C(=O)N1CCN(c3ncccn3)CC1)[C@H]1C(=O)O[C@H](c3ccccc3)[C@H](c3ccccc3)N1[C@@H]2c1ccc(OCCO)cc1 2.64
COCCOC(=O)N1C(=O)[C@@]2(c3cc(C#Cc4ccc(OC)cc4)ccc31)[C@H](C(=O)N1CCN(c3ncccn3)CC1)[C@H]1C(=O)O[C@H](c3ccccc3)[C@H](c3ccccc3)N1[C@@H]2c1ccccc1OCCO 4.28
NCCCCCNC(=O)[C@@H]1C[C@@H]2C(=O)N[C@@H](CCCCN)C(=O)N2[C@@H]1c1cccc(OCCO)c1 -0.0041
COc1ccc([Si](C)(C)[C@H]2[C@H](CCn3cc([C@H](O)c4ccccc4)nn3)O[C@@]3(C(=O)N(Cc4ccc(N5CCC5=O)cc4)c4ccccc43)[C@@H]2C)cc1 1.07
O=C1C[C@@](C(=O)NCC(F)(F)F)(c2ccc([N+](=O)[O-])cc2)[C@@H](c2ccc(CO)cc2)N1C1CCCCC1 -0.815
C#CCNC(=O)[C@H](Cc1ccccc1)NC(=O)[C@@H](N=[N+]=[N-])C(C)C -0.597
C[C@H]1C2=C3C(CC[C@H]4C(OCc5ccc(F)cc5C(F)(F)F)OC[C@](C)([C@@H]34)N(C(=O)OC(C)(C)C)C2)C2COC(=O)OCC21 (some centres undefined) 0.235
CC(C)(C)OC(=O)CC[C@]1(C(=O)N2CCOCC2)N=C(c2ccc(OCCCO)cc2)O[C@H]1c1ccccc1 -0.294
COc1ccc([Si](C)(C)[C@H]2[C@H](CCn3cc([C@H](O)c4ccccc4)nn3)O[C@@]3(C(=O)N(Cc4cccc(N5C(=O)c6cccc7cccc5c67)c4)c4ccccc43)[C@@H]2C)cc1 0.378
C=C(C(=O)CC[C@H](OC(=O)c1cccnc1)c1ccc(CO)o1)C(C)C -0.811
C=CC1c2cc(O)c(OC)cc2CCN1Cc1sc2ccccc2c1Cl (centres undefined) -3.6
CC(C)(C)OC(=O)CC[C@@]1(C(=O)O)N=C(c2ccc(OCCCO)cc2)O[C@@H]1c1ccccc1CN=[N+]=[N-] 0.323
CC=CC(O)C1C=CC2C(=O)N(C)C(=O)C2N1N1CCCCC1 (centres undefined) -0.714
CO[C@H]1O[C@H](CO)[C@@H](OC(=O)Nc2ccccc2-c2ccccc2)[C@H](OC(=O)Nc2ccc3c(c2)OCO3)[C@@H]1OC(=O)Nc1ccc2c(c1)OCO2 2.9
O=C1NCC(=O)N2[C@@H]1C[C@@H](C(=O)O)[C@H]2c1ccc(O)cc1 0.414
C[C@@H](OCc1ccccc1)C1NC(=O)[C@@]23C(=O)N[C@@H](Cc4ccccc4)C2[C@H](C)[C@@]2(C)O[C@H]2C3/C=C/C/C=C\CNC(=O)CNC1=O (some centres undefined) -0.509
CCOC(=O)[C@H]1C/C=C/C[C@H](C(=O)OCC)C(=O)O[C@H]2[C@@H](OC)O[C@H](CO)[C@@H](OC(=O)CCc3ccccc3)[C@@H]2OC1=O -0.143
C=C(CCCC)/C(=C/C[C@@H](OC(C)=O)c1ccc(CO)o1)c1cc(C(=O)OC)ccc1OC 0.0168
C=CCOC(=O)[C@@H]1[C@H]2C(=O)O[C@H](c3ccccc3)[C@H](c3ccccc3)N2[C@H](c2ccc(OCCOC(=O)[C@H]3C[C@H]4C(=O)N[C@@H](CCCC[N+](C)(C)C)C(=O)N4[C@H]3c3ccc(O)cc3)cc2)[C@@]12C(=O)Nc1ccc(I)cc12 2.12
COC1(C)CN(Cc2ccccc2Br)[C@H](/C=C/c2ccccc2)[C@H](Cc2ccccc2)O1 (some centres undefined) 0.44
